According to the supplement of paper PMC11732987, “Enantioselective OTUD7B fragment discovery through chemoproteomics screening and high-throughput optimisation” (Communications Chemistry, 2025):

Experiments:
Assay in all cases: log2 ratio of Biotin-Ahx-Ub-VS probe labelling (fragment/DMSO); higher = less target engagement (more negative = stronger competition), active = hit call of the paper (q ≤ 0.05, log2 ratio ≤ -1)
Conditions in all cases: compound concentration: 200 uM; treatment time: 3 h
USP34 = USP34 (UniProt Q70CQ2)
Chain of USP34 (Q70CQ2 whole entry, the tested form may be a part): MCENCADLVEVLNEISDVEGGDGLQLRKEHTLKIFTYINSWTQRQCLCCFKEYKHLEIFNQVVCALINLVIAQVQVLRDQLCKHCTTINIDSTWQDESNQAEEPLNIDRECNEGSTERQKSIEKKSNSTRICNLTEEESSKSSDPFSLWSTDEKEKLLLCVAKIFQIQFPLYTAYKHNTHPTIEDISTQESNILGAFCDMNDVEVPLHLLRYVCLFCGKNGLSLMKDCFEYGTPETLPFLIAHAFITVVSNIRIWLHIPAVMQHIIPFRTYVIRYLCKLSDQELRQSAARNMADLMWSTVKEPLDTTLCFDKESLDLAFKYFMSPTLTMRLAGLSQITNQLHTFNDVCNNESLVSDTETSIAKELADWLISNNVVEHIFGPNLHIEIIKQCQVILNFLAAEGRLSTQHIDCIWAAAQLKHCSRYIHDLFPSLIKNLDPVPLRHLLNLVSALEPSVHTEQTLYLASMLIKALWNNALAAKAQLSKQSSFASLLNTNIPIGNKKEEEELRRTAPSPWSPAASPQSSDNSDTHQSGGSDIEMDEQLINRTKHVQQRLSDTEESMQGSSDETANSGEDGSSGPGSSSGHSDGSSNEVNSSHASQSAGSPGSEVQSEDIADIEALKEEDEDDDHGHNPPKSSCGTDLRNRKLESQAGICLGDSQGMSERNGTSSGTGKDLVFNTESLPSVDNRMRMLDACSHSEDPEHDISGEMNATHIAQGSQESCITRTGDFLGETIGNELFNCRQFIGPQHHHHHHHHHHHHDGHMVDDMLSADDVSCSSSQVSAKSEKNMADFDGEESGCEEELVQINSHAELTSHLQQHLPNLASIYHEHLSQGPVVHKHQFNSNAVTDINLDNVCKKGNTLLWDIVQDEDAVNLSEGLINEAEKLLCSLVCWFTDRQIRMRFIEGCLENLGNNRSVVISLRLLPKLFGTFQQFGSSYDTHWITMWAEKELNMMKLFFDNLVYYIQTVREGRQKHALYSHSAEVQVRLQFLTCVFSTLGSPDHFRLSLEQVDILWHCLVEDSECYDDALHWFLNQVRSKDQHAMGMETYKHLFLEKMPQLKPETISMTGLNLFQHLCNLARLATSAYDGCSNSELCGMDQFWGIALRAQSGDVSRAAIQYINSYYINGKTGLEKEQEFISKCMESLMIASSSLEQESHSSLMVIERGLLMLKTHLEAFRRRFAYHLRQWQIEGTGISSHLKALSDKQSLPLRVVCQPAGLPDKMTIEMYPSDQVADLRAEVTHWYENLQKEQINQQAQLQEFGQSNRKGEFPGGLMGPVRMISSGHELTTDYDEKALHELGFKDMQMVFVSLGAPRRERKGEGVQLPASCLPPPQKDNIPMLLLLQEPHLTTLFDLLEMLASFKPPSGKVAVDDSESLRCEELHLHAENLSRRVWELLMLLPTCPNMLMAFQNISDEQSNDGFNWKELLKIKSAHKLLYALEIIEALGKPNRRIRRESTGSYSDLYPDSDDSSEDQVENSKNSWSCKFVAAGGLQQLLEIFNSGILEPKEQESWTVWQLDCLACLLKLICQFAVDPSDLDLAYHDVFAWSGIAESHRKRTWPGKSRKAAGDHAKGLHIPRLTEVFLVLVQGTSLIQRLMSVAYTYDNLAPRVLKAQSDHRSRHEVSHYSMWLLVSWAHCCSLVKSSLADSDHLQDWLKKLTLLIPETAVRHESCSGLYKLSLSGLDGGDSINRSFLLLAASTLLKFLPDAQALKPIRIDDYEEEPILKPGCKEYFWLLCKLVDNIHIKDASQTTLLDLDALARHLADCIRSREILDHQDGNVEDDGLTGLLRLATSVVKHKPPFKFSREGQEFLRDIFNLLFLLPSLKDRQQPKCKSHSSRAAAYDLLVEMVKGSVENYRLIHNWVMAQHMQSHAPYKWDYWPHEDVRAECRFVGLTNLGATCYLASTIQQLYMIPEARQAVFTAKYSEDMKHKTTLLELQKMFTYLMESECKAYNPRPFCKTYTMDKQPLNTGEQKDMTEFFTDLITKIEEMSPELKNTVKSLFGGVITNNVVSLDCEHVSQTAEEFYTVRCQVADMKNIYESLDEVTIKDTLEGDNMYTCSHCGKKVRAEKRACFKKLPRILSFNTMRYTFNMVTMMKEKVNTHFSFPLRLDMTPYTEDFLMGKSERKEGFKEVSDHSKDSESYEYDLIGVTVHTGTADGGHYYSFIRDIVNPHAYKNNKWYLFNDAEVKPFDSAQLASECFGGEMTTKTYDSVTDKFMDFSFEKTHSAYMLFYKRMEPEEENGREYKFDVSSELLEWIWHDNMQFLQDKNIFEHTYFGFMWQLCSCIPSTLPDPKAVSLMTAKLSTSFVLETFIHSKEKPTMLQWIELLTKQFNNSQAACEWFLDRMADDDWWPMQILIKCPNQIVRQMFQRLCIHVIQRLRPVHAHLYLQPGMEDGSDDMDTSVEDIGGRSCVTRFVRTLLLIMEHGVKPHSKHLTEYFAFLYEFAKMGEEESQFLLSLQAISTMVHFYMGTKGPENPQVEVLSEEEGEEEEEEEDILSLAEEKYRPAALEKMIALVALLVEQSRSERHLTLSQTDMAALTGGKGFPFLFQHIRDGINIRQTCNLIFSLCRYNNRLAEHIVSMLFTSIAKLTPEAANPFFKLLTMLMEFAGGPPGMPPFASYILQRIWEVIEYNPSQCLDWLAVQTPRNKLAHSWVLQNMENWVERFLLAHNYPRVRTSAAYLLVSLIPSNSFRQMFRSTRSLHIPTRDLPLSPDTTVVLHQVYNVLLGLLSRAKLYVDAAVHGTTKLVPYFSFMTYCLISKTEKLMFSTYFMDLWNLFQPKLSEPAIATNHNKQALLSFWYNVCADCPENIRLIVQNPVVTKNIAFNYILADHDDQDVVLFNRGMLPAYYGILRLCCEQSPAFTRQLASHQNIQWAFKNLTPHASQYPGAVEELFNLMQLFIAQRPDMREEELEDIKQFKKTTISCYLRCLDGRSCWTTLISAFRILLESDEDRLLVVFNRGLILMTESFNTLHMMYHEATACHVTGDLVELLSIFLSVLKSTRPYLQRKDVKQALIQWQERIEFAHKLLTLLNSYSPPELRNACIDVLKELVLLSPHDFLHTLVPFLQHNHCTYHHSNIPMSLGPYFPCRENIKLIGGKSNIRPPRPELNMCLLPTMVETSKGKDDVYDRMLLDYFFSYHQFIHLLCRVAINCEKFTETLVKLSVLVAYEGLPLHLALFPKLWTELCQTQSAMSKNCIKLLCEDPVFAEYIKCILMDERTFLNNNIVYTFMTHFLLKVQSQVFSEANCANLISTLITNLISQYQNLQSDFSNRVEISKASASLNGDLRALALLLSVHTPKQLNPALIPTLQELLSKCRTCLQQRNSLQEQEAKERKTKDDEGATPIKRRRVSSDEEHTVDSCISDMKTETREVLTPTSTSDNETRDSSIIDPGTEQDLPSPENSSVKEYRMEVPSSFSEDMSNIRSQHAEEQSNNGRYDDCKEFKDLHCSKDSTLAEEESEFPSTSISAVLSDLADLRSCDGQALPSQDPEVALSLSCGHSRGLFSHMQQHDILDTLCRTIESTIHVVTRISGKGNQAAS
Outline: (§1)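 The table lists average log2 ratios of fragment over vehicle, from an unpaired t-test on global-median-normalised Spectronaut label-free quantities. Proteins with ≥2 unique peptides were used. Samples were HEK293T lysate (495 µg) treated in triplicate with fragment at 200 µM or vehicle for 3 h, then with Biotin-Ahx-Ub-VS (0.5 µM final) for 1 h, with labelled DUBs NeutrAvidin-enriched and run by diaPASEF LC-MS/MS.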

USP36 = molecular target: T1, USP36 (UniProt Q9P275)
T1 sequence (whole entry): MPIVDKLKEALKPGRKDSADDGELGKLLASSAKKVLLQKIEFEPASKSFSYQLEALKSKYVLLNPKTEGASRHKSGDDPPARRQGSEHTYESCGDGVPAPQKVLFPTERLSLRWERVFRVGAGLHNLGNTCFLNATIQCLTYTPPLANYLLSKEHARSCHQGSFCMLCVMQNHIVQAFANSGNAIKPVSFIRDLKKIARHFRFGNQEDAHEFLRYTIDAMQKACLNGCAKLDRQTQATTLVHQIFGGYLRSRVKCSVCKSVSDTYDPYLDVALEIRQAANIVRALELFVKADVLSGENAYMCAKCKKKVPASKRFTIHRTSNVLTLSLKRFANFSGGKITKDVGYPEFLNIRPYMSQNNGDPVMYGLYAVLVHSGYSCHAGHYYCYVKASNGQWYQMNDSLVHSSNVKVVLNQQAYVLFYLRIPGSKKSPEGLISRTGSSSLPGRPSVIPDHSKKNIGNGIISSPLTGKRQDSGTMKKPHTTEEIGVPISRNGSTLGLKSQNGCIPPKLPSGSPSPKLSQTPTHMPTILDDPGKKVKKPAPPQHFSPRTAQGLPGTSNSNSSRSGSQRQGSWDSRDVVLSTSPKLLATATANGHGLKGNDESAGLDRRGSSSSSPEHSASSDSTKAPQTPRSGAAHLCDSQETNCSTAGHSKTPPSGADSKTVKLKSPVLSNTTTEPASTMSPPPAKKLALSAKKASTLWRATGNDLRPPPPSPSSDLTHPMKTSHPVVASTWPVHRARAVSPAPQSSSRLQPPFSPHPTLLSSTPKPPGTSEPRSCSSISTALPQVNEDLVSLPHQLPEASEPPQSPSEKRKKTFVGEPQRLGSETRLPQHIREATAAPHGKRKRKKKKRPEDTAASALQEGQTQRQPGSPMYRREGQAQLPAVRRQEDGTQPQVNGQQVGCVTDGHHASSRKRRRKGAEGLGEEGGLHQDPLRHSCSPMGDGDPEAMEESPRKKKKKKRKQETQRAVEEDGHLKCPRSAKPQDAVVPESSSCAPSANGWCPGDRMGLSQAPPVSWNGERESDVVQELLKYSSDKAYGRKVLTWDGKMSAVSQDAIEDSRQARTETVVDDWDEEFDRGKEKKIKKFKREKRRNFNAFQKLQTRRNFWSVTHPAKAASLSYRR
Outline: as §1

USP38 = molecular target: T2, USP38 (UniProt Q8NB14)
T2 sequence (whole entry): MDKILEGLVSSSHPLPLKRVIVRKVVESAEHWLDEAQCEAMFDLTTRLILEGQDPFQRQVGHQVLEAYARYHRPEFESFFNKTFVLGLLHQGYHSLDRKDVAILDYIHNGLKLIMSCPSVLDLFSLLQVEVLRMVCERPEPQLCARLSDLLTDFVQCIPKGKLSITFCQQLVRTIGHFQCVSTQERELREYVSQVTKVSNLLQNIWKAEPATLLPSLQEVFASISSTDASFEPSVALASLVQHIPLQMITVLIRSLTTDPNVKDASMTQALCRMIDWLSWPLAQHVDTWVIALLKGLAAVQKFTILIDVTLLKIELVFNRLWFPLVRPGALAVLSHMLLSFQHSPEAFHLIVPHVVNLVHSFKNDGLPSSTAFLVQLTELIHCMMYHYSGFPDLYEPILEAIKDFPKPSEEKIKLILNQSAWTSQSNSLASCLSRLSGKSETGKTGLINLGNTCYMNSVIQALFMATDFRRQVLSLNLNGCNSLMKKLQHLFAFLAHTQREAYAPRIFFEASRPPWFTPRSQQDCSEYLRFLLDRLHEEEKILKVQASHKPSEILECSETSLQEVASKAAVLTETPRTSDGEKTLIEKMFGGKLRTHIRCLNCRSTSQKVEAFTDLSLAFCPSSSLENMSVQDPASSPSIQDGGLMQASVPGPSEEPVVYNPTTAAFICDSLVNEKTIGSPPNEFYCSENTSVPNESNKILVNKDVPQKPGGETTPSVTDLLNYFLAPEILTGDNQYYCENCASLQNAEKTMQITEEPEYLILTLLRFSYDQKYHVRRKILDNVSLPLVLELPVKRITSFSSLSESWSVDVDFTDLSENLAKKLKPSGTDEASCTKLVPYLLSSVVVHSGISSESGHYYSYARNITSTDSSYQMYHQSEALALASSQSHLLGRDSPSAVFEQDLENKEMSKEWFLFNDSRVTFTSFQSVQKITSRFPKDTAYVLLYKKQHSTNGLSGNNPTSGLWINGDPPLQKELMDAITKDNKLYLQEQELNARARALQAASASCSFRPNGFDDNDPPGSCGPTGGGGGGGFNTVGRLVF
Outline: as §1

USP39 = molecular target: T3, USP39 (UniProt Q53GS9)
T3 sequence (whole entry): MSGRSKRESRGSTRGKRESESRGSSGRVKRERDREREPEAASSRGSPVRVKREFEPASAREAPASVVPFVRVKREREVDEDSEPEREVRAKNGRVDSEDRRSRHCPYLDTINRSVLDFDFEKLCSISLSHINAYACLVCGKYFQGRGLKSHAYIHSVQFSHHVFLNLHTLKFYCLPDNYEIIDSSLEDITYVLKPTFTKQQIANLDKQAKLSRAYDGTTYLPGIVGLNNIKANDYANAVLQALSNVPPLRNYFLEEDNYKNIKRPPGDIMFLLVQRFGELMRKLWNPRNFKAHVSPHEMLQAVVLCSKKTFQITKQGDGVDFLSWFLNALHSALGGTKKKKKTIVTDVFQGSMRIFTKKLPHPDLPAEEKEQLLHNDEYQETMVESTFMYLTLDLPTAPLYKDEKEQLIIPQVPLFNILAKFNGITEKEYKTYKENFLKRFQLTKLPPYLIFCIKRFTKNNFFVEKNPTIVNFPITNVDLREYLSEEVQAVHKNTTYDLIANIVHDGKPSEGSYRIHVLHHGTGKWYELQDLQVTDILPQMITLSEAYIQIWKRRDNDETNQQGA
Outline: as §1

USP4 = molecular target: T4, USP4 (UniProt Q13107)
T4 sequence (whole entry): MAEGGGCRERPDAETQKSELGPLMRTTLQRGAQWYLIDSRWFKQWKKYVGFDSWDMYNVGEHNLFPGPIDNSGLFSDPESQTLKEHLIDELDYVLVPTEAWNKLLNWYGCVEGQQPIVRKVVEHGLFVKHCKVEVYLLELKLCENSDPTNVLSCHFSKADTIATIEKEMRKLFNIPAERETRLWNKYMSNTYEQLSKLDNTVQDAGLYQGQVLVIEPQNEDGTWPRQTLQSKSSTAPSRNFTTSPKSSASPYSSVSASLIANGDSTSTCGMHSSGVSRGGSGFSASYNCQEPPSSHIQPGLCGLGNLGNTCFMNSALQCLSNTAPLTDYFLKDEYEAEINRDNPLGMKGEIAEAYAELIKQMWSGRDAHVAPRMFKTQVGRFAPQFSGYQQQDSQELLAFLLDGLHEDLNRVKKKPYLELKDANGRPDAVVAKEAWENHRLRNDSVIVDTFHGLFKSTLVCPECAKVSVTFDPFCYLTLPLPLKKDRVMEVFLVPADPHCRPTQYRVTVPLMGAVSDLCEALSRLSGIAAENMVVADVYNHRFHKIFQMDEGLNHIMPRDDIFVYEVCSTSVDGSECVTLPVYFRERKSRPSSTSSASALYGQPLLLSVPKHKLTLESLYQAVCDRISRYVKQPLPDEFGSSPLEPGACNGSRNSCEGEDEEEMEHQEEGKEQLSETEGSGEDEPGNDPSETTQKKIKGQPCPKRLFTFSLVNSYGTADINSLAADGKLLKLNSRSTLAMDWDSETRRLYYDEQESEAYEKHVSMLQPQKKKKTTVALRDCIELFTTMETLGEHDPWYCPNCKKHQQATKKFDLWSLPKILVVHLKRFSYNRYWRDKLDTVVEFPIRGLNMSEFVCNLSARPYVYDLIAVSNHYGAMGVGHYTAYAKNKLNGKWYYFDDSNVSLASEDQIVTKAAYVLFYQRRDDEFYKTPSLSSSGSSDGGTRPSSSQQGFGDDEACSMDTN
Outline: as §1

Measured: log2 ratio of Biotin-Ahx-Ub-VS probe labelling

Cc1noc(C)c1CNC(=O)CCl
inactive: USP34 -0.584 | USP36 -0.32 | USP38 -0.547 | USP39 0.303 | USP4 -0.608
